The results in this text go back to the OligoGym collection.
Note: reference of the scale not given here.

The target of the first experiment is SMC5. As to the kind of experiment: pooled miR-30 sensor sort-seq; sequence = guide strand. The conditions noted are these: shRNA.
Sequence TTGATTTCATCAACTACTCTGA yielded a sensor-assay potency score (higher = more potent) of 0.124.

With TATAAATCTGTTTTAATCGGGT, the sensor-assay potency score (higher = more potent) is -0.0428. As for TTTCCTTTCTATAACATCTTGC, the sensor-assay potency score (higher = more potent) worked out at 0.304.

The target in another experiment is SMCP. Described as above. The conditions noted are these: shRNA.
In the case of TTGGTGGGCAGCATTGACTGCC, the sensor-assay potency score (higher = more potent) is -0.359. For TTTGGTGGGCAGCATTGACTGC, the sensor-assay potency score (higher = more potent) is -0.712. The same measure, in the same setting: in the case of TCTAAACACAGGTCTAGCCTGA it was 0.141; in that of TTGTCCTGAGTTTGCGGTGAGT, -1.27. Still for that read-out and setting: in the case of TTGTGTTTTGGTGGGCAGCATT it was -1.54. The sequence TTGATTGCCTTTTGACTGGCAG returned a sensor-assay potency score (higher = more potent) of 0.000564.

For TTTGCGGTGAGTTGGGCTCAGA, the sensor-assay potency score (higher = more potent) was -1.18. As for TTTTGACTGGCAGCACTGGTTC, the sensor-assay potency score (higher = more potent) was -0.818. As to TGACTGGCAGCACTGGTTCTGC, the sensor-assay potency score (higher = more potent) was -1.04. In the case of TTGGTCTCCAAACCACAGCACC, the sensor-assay potency score (higher = more potent) was -1.3. For TAAGGGGTGAGACTTCAGGCTT, the sensor-assay potency score (higher = more potent) was -0.603. With TTTGCTGGGCAGCATTTACTGT, the sensor-assay potency score (higher = more potent) was -0.976.

For a further experiment, the target named is SMCR7L. The description is as above. The conditions noted are these: shRNA.
In turn, TTGCTCTAAGGCCACATCCTAG came in with a sensor-assay potency score (higher = more potent) of -1.5. On the same count and under the same terms, in the case of TACATTGCAATAAATACTGCAA it was 0.27. Still for that read-out and setting: in the case of TGACTTCTTCAAGTCTACCTGG it was -0.253. As to AAACATGCTATCACAGCTCTTC, the sensor-assay potency score (higher = more potent) amounted to 0.268. The same measure, in the same setting: the value for TATGTCCACAGCAGCTTGCTTG was -1.35; that for TTCTACTCCAGGAACCGTGGTC was 0.223; that for TTGTCTGTCTGACCCCTGCAGC was -0.951. In the case of TTAAACATTCCTCCCCACCTTC, the sensor-assay potency score (higher = more potent) is -0.361. Turning to TTGCATTCAGCTTATCCTGTGT, the sensor-assay potency score (higher = more potent) worked out at 0.0334. In the case of TAAGTAGCTGATAAGTCCCCTC, the sensor-assay potency score (higher = more potent) is -0.665. On to TTCTCCTGCAGGGACATGCGGA, for which the sensor-assay potency score (higher = more potent) is -1.36.

For the sequence TAGCCAAGTGTATCTAACGGAG, the sensor-assay potency score (higher = more potent) is -1.24.

Another experiment deals with SMYD2. Described as above. Conditions: shRNA.
In turn, TAACATATGAAACCATGCCATT returned a sensor-assay potency score (higher = more potent) of -1.62. As to TAGTCTTACAGTCTCCGAGGGA, the sensor-assay potency score (higher = more potent) was -0.703. On to TTAACCGGTCATTTCTATCTTC, for which the sensor-assay potency score (higher = more potent) was 0.511. TTAAGGTTTCTGAACTAAGTGT: the sensor-assay potency score (higher = more potent) is -0.419. Consider TTATCCTTGTCCTTGGTGGTAC, for which the sensor-assay potency score (higher = more potent) was -0.716. Turning to TACAGCTCTGACTTCTGCCAGG, the sensor-assay potency score (higher = more potent) was -0.948. On to TTACTGTCCTCAAACACAGAGC, for which the sensor-assay potency score (higher = more potent) was -0.927. TTGACCGTGAGCACGTAGGCAT displayed a sensor-assay potency score (higher = more potent) of -0.166. Regarding TACAGGAGATCAATATAGCTGG, the sensor-assay potency score (higher = more potent) is -0.203. Regarding TTTGCCGTGAGCTACTTCCATG, the sensor-assay potency score (higher = more potent) is -1.61. The same measure, in the same setting: in the case of TAGGTCACAATGACATTGGGGC it was 0.446; in that of TTTTCTGTCCATATTGCAGGGC, -0.2.
